Measurements as given in PubChem BioAssay AID1566 (Sanford-Burnham Center for Chemical Genomics, 2009).
Hit rate of the full screen: of about 290,000 compounds, about 1,800 (0.62%) were called active. Rule as the data show it: active = inhibition above about 50%; inactive = the rest. Many of the other results were omitted from the sample, so actives are more common in it than they were.

Assay: inhibition of NOD2-driven NF-kB reporter – cell-based, luminescence, uHTS, HEK293 (AID 1566)
Details: HEK293 NOD2/NF-kB luciferase reporter, at 4 µM, hits give high values

| SMILES | inhibition |
| --- | --- |
| COc1ccc(-c2nn(-c3ccccc3)cc2/C=N/O)cc1 | 9.4% (inactive) |
| Cc1ccc(C(=O)O/N=C(/c2nonc2N)N(C)C)cc1 | 12.2% (inactive) |
| O=C(CCCCCn1c(=S)[nH]c2ccc(N3CCOCC3)cc2c1=O)NCc1ccccc1 | 29.5% (inactive) |
| O=C(c1ccc(Oc2ccc([N+](=O)[O-])cc2Cl)cc1)N1CCCC1 | 15.1% (inactive) |
| CC(OC(=O)C1CCN(S(=O)(=O)c2ccc(Cl)cc2)CC1)C(=O)N1CCc2ccccc21 (stereo unspecified) | -4.3% (inactive) |
| Fc1ccc2nc(Nc3nc4c(F)cc(F)cc4s3)sc2c1 | -36.7% (inactive) |
| N#Cc1ccccc1COc1ccc(/C=C/C(=O)O)cc1 | 64.4% (active) |
| COc1cc(OC)c(OC)cc1CN1CCN(Cc2ccc(C(F)(F)F)cc2)CC1 | 5.4% (inactive) |
| Cc1cccc(NC(=O)C(Cc2ccccc2)n2cccc2)c1 (stereo unspecified) | 9.8% (inactive) |
| Cc1nnn(C23C[C@@H]4C[C@@H](CC(C(=O)N5CCN(c6ccccc6)CC5)(C4)C2)C3)n1 | -0.7% (inactive) |
| C=CCOc1ccc(/C=C2\C(=N)N3N=C(S(=O)(=O)CC)SC3=NC2=O)cc1OC | 28.5% (inactive) |
| Cc1oc(-c2ccccc2Cl)nc1CN1CCCC1c1ccc(F)cc1 (stereo unspecified) | 0.4% (inactive) |
| O=C(/C=C/Nc1ccccc1Br)c1ccccn1 | 60% (active) |
| NC(=O)c1cccnc1Nc1ccccc1F | -1.6% (inactive) |
| CC1(C)N=C(N)N=C(N)N1c1ccc(Oc2ccc(Cl)cc2)c(Cl)c1 | 58.7% (active) |
| Cc1cccnc1NC(=O)CCNC(=O)c1ccccc1Cl | -22.7% (inactive) |
| C=C1CCC[C@]2(C)C[C@H]3OC(=O)C(CNC(C)(CO)CO)[C@H]3CC12 (stereo partly specified) | 3.4% (inactive) |
| CC[N+](CC)(CCO)CCCN1C(=O)C2CC=C(Cl)CC2C1=O (stereo unspecified) | 1.4% (inactive) |
| CC1CN(CCOc2ccc(Cl)c(Cl)c2)CC(C)O1 (stereo unspecified) | -27.9% (inactive) |
| CCCc1nnc(NC(=O)CCC(=O)N2CCN(Cc3ccc(F)cc3)CC2)s1 | -3.9% (inactive) |
| O=C(O)c1cccc(CN2C(=O)S/C(=C/c3ccccc3[N+](=O)[O-])C2=O)c1 | 19.8% (inactive) |
| Cc1cc(C(=O)N/N=C/c2ccc([N+](=O)[O-])o2)c(C)o1 | 35.5% (inactive) |
| CCN(CC(=O)N(CC(C)C)c1c(N)n(CC(C)C)c(=O)[nH]c1=O)Cc1nc2ccccc2c(=O)[nH]1 | 13.4% (inactive) |

| SMILES | inhibition |
| --- | --- |
| CCCCCc1ccc(-c2ccc(/C=C/C(N)=O)cc2)nc1 | -57.2% (inactive) |
| COc1ccc(CS(=O)(=O)/C(Cl)=C(/Cl)C(=O)Nc2ccc(OC)nc2)cc1 | 79.2% (active) |
| NC(=O)CSc1nnc(-c2ccccc2Br)n1-c1cccc(C(F)(F)F)c1 | 5.9% (inactive) |
| O=C(O)c1cccc(NC(=O)c2cccc(S(=O)(=O)N3CCc4ccccc43)c2)c1 | -26.3% (inactive) |
| CCOC(=O)c1cccc(NC(=O)COC)c1 | 4.6% (inactive) |
| Cc1ccc(C(=O)NC(=S)Nc2ccc(N3CCOCC3)cc2)cc1C | 50.7% (active) |
| Cc1cc(C(=O)CN2C(=O)c3ccccc3S2(=O)=O)c(C)n1-c1ccccc1 | 64.2% (active) |
| Cc1cc(/C=N/Nc2ccc([N+](=O)[O-])cn2)c(C)n1-c1ccccc1 | 8.4% (inactive) |
| N#CC(=C=[N-])c1nc2ccccc2nc1-[n+]1cccc(NC(=O)c2cccs2)c1 | 10% (inactive) |
| CCCCc1c(C)c(C#N)c2nc3ccccc3n2c1Cl | -34.2% (inactive) |
| COc1ccc(OC)c(S(=O)(=O)Nc2ccc(OCC(=O)O)cc2)c1 | 3.3% (inactive) |
| COc1ccc(S(=O)(=O)NCc2cccnc2)cc1OC | 6.9% (inactive) |
| CC(=O)Nc1ccc(/C(C)=N/NC(=O)c2ccc(CN3CCOCC3)cc2)cc1 | 6.9% (inactive) |
| O=C(/C=C/c1cn(-c2ccccc2)nc1-c1cccnc1)c1ccco1 | -74.6% (inactive) |
| CCOCC(=O)Nc1ccccc1C(=O)O | 5.3% (inactive) |
| C[C@H]1O[C@@H](O[C@H]2[C@@H](O)C[C@H](O[C@H]3[C@@H](O)C[C@H](O[C@H]4CC[C@@]5(C)[C@H](CC[C@@H]6[C@@H]5C[C@@H](O)[C@]5(C)[C@@H](C7=CC(=O)OC7)CC[C@]65O)C4)O[C@@H]3C)O[C@@H]2C)C[C@H](O)[C@@H]1O | 77.7% (active) |
| CN1/C(=C\C=C(/C#N)C(=O)Nc2ccc(Cl)cc2)C(C)(C)c2ccccc21 | 50.6% (active) |
| Cc1oc(-c2ccc3c(c2)OCCO3)cc1C(=O)NCC(=O)O | 18% (inactive) |
| Clc1ccc(-c2nc3n(n2)Cc2ccccc2-3)cc1 | -152% (inactive) |
| COc1ccc(C)cc1Nc1n[n+](-c2ccccc2)c(-c2ccc(N(C)C)cc2)s1 | 8.3% (inactive) |
| O=C(CCl)N(c1ccccc1)C1CCCCC1 | 52.5% (active) |
| Cc1ccc(NC(=O)Nc2cnc3ccccc3c2)cc1 | -175% (inactive) |
| O=C(Cc1c(Cl)cccc1Cl)Nc1ccncc1Cl | 13.2% (inactive) |

| SMILES | inhibition |
| --- | --- |
| O=C(c1ccc(Cn2c(=O)[nH]c3ccccc3c2=O)cc1)N1CCN(c2ccccn2)CC1 | 15.4% (inactive) |
| CN1C(=O)/C(=C\c2ccccc2F)Sc2ccc(C(=O)NC3CCN(Cc4ccccc4)CC3)cc21 | 58.2% (active) |
| COc1cc(NC(=O)COc2ccc(Cl)cc2)ccc1-c1cc2ccccc2oc1=O | 16.1% (inactive) |
| CCOC(=O)Cc1c(C)nc(-c2ccccc2)[nH]c1=O | -6.7% (inactive) |
| COCCn1c(C)cc(C2=NNC(=Nc3ccccc3F)SC2)c1C | 61.6% (active) |
| CCn1c(C)c(C(C)=O)c(N2CCN(c3cccc(Cl)c3)CC2)nc1=S | 15.5% (inactive) |
| COc1ccc(CCC(=O)NNC(=O)c2cc(Cl)ccc2OC)cc1 | -4.6% (inactive) |
| Cc1csc(NC(=O)c2c(O)c3c(n(CC(C)C)c2=O)CCCC3)n1 | 23.7% (inactive) |
| c1ccc(CCNc2ncnc3ccccc23)cc1 | 28.7% (inactive) |
| COC(=O)C1(Cc2cc(-c3cccnc3)no2)CCN(C(=O)OC(C)(C)C)CC1 | 15.6% (inactive) |
| CCc1c(C)sc(NC(=O)c2cc(-c3ccc(OC)c(OC)c3)on2)c1C#N | 11.3% (inactive) |
| COc1cccc(C2CNC3(CCCC(C)C3)c3[nH]c4ccccc4c32)c1OC (stereo unspecified) | -9% (inactive) |
| Cc1ccc(C(=O)Nc2cc3ccccc3oc2=O)cc1 | 69.7% (active) |
| Cc1cccc(Nc2nc(N)nc(CSC(=S)N3CCOCC3)n2)c1 | -21.1% (inactive) |
| CN1CCN(c2ccc(-c3ccc4ccccc4n3)cc2)CC1 | 79.9% (active) |
| COc1cc(OC)cc(C(=O)N[C@H](C(=O)NCc2ccco2)C(C)C)c1 | 4.8% (inactive) |
| C=CCn1c(C)cc(C2=NNC(=NC(C)(C)C)SC2)c1C | 63.3% (active) |
| N=C(N)SCc1cn(-c2ccccc2)nc1-c1ccc(Br)cc1 | 8.8% (inactive) |
| CCN1CCN(C2=C(NS(=O)(=O)c3ccccc3)C(=O)c3ccccc3C2=O)CC1 | 18.2% (inactive) |
| COCCN=C1NN=C(c2cc(C)n(CC3CCCO3)c2C)CS1 (stereo unspecified) | 19.4% (inactive) |
| C=CCSc1nc2ccccc2n1Cc1nnc(-c2cccs2)o1 | 8.9% (inactive) |
| COc1ccc(NC(=O)c2ccc(NCC3CCCO3)c([N+](=O)[O-])c2)cc1 (stereo unspecified) | 13.3% (inactive) |
| CCC(=O)Nc1nnc(/C=C/c2ccccc2)s1 | -60.7% (inactive) |

| SMILES | inhibition |
| --- | --- |
| Cc1ccc(C(=O)Nc2cccc(C(F)(F)F)c2)cc1Nc1ccccn1 | -0.8% (inactive) |
| Cc1cccc(-n2ncc3c2CCCC3NC(=O)C2CCOCC2)c1C (stereo unspecified) | 41.8% (inactive) |
| CC(C)Cn1c(=O)c(C(=O)Nc2ccccc2S(N)(=O)=O)c(O)c2ccccc21 | 22.9% (inactive) |
| Fc1ccccc1NC(=S)NNc1ncc(C(F)(F)F)cc1Cl | 13.7% (inactive) |
| Cc1cccc(NC(=O)Cn2c(O)c(N=NC(N)=S)c3ccccc32)c1 | -8.5% (inactive) |
| COc1ccccc1OCc1nnc(SCC(=O)N2CCCC2)o1 | 4.2% (inactive) |
| C=CCn1c(C)cc(C2=NNC(=Nc3ccc(C)cc3)SC2)c1C | 3% (inactive) |
| COc1cc(SC)ccc1C(=O)Nc1nc(C)cs1 | 72.2% (active) |
| CS(=O)(=O)c1cc([N+](=O)[O-])c(Sc2nc3ccccc3[nH]2)c([N+](=O)[O-])c1 | 4.3% (inactive) |
| CN(C)S(=O)(=O)c1ccc(C(=O)Nc2cc3c(cc2C(=O)O)OCCCO3)cc1 | 4% (inactive) |
| CNC(=O)N(O)C1N(/N=C/c2cc(Br)ccc2O)C(=S)SC1(C)C (stereo unspecified) | 13.6% (inactive) |
| Cc1ccc(S(=O)(=O)Nc2ccccc2C(N)=O)cc1 | 0.2% (inactive) |
| Cc1ccc(NC(=O)C2SC(=Nc3ccccc3)C(C(=O)Nc3ccc(Cl)cc3)=C2N)cc1 (stereo unspecified) | -14.9% (inactive) |
| CC(=O)NC1=C(NC2CCS(=O)(=O)C2)C(=O)c2ccccc2C1=O (stereo unspecified) | 5.3% (inactive) |
| O=C(Nc1ccc(N2CCOCC2)cc1)Nc1cnsn1 | -3.9% (inactive) |
| Cc1c(-c2nc(-c3ccc(C(F)(F)F)cc3)no2)n(C)oc1=O | -51.2% (inactive) |
| O=C(CSc1ccc(Br)cc1)N1CCOCC1 | 0% (inactive) |
| Cc1ccc(/C=N/NC(=O)CSc2nc3ccccc3c(=O)n2-c2ccccc2C)s1 | -0.2% (inactive) |
| c1ccc(-c2noc(-c3ccc4ccccc4c3)n2)nc1 | 45% (inactive) |
| Cc1ccc(S(=O)(=O)NCc2ccc(C(=O)N3CCCC3)cc2)cc1 | -3.3% (inactive) |
| O=C(Nc1ccc(Cl)cc1)c1cc(Br)ccc1OCC(=O)N1CCOCC1 | 40% (inactive) |
| CCOc1ccc(N(CC(=O)N2CCN(c3ccccc3OC)CC2)S(=O)(=O)c2ccc(F)cc2)cc1 | -13% (inactive) |
